697 NFkB inh: inhibitors of the PMA/ionomycin-induced NF-kB reporter in 697 B cells. 697 B-cell NF-kB luciferase reporter, 16 h. inhibition, % at 4 µM. 330,000 compounds, 0.33% hits. AID 435022; in the data active = inhibition above about 35%
Gli-Sufu block: blocks Gli-Sufu signaling in a luciferase reporter; Sufu-KO-LIGHT fibroblasts, Gli luciferase reporter luminescence; inhibition, % at 5 µM; 340,000 compounds, 0.74% hits;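 active = inhibition above about 55%, limit read from the data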;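 note: 0% = DMSO-treated cells and 100% = wells with medium but no cells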
Mdm2 MdmX PPI: human Mdm2/MdmX binding inhibition; O15151+Q00987; SaOS-2 split-luciferase Mdm2/MdmX complementation, luminescence; inhibition, % at 8 µM; 330,000 compounds, 3% hits; AID 485346;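 active = inhibition of at least 50% at 8 µM in the primary screen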
Target sequence (O15151 whole entry, looked up): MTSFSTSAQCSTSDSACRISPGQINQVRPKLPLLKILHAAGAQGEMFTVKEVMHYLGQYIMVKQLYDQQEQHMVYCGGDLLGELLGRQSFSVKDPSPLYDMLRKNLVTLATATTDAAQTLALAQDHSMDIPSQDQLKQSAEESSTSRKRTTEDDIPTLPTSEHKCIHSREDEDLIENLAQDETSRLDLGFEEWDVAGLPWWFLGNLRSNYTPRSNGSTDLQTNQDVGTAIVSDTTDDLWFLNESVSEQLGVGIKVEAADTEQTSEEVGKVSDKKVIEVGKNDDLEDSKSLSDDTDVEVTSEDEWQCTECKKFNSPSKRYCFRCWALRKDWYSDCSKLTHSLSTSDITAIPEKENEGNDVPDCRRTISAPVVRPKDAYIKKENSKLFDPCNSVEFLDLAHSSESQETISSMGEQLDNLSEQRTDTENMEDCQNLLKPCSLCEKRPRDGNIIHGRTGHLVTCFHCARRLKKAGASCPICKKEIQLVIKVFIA
Target sequence (Q00987 whole entry, looked up): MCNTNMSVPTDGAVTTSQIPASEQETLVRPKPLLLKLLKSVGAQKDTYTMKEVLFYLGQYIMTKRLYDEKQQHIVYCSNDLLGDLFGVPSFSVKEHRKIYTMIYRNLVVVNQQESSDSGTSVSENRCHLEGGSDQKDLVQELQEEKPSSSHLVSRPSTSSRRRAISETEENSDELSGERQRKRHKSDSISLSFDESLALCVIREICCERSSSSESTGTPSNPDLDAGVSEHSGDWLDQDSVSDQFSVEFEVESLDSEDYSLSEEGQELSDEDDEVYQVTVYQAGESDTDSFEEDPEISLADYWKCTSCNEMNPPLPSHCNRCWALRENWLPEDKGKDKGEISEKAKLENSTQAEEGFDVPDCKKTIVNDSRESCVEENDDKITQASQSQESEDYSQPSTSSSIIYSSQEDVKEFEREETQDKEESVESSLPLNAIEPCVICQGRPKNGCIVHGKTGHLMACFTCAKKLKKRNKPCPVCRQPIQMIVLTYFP
aSyn UTR inh: 5' untranslated region of α-synuclein, MLPCN primary screen. alpha-synuclein 5'UTR reporter, inhibitor activity. inhibition, % (tested at 7.5 µM). 300,000 compounds, 0.82% hits. AID 1813; in the data active = inhibition above about 60%;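 note: H4 neuroglioblastoma cells stably carrying SNCA 5'UTR luciferase fusion; 0% = DMSO wells and 100% = positive control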
CSC inhib: cancer stem cell inhibition; cancer stem cell-like cells viability, luminescence; inhibition, % at 7.5 µM; 300,000 compounds, 1.1% hits; AID 2717; in the data active = inhibition above about 75%; tested in HMLE shEcad cells
Jurkat NFkB inh: inhibitors of the PMA/ionomycin-induced NF-kB reporter in Jurkat cells. PMA/ionomycin-induced NF-kB luciferase reporter, luminescence. inhibition, % at 4 µM. 330,000 compounds, 0.53% hits. AID 435003; in the data active = inhibition above about 50%
Jurkat NFkB conf: inhibitors of the PMA/ionomycin-induced NF-kB reporter in Jurkat cells, retest. AID 435020. shares compounds with Jurkat NFkB inh. Jurkat NF-kB luciferase, 16 h. 2,700 compounds, 27% hits. inhibition, % at 4 µM;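 active = inhibition reaching about 45% at 4 µM in either replicate, limit read from the data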;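 note: plate controls were PMA/ionomycin stimulated DMSO wells for no effect and unstimulated DMSO wells for full effect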
An asterisk follows results filed as active; . = no result shown. This is a sample that favours compounds with a hit; in the whole collection about 4.5% have one here.

SMILES	697 NFkB inh	Gli-Sufu block	Mdm2 MdmX PPI	aSyn UTR inh	CSC inhib	Jurkat NFkB inh	Jurkat NFkB conf
CCOC(=O)CSc1nnc(CNC(=O)c2ccco2)n1C	19.8	10.9	5.7	5.4	-6.0	8.9	.
COc1cccc(C2C(C#N)=C(N)Oc3cc(C)oc(=O)c32)c1OC (stereo not drawn)	-5.5	-26.3	0.7	23.7	.	-9.4	.
Cc1cc(N2CCN(Cc3cn(C)nc3-c3ccccc3F)CC2)cc(C)n1	-24.3	-11.8	47.3	90.9*	31.1	68.9*	-7.7
O=c1c(NCCc2ccc(Cl)cc2)c(-c2ccccc2)c1=O	-51.7	2.0	3.9	10.3	6.4	-32.1	.
O=C(c1cc2c(ccc3ccccc32)o1)N1CCCCC1	-199.9	-95.4	-159.2	-17.0	-7.0	-155.8	-120.2
COc1cccc(-c2nc(-c3ccc(Br)o3)no2)c1	-249.8	-96.0	-17.6	-38.5	7.3	-186.6	-133.9
O=C(NCc1ccco1)c1cc2sccc2n1Cc1ccccc1	3.1	-7.8	20.3	-22.8	3.0	4.1	.
COc1cccc(N2CCN(C(=O)c3ccc(CS(=O)Cc4ccc(C)cc4)o3)CC2)c1 (stereo not drawn)	-16.3	-8.6	17.7	14.3	-7.6	-5.2	.
Cc1ccnc(NC(=O)CSc2ccc3c(c2)OCCO3)c1	-6.4	-8.5	12.7	-113.9	-1.2	-30.7	.
O=C(NC1CCCCC1)c1ccc(-c2cccc([N+](=O)[O-])c2)o1	-238.9	-42.1	-192.6	-126.9	-5.8	-160.6	-61.7
O=C(/C=C/Nc1ccc(F)c(Cl)c1)c1ccccc1	-165.0	-100.3	-78.8	-211.2	0.1	-177.3	-29.5
COc1ccc(-c2noc(=O)n2Cc2ccc(C#N)cc2)cc1	13.1	-1.7	30.0	11.9	-9.7	14.9	.
Fc1cccc(F)c1CSc1nc2ccccc2[nH]1	-187.3	-126.4	-175.1	-126.6	-9.6	-170.1	-136.4
CCOC(=O)c1c(NC(=O)CSc2c[nH]c3ccccc23)sc2c1CCC2	-19.1	9.1	20.1	28.4	30.4	54.7*	9.8
CSc1nc(N)n2nc(-c3ccc(Cl)cc3)cc2n1	-205.7	-53.7	-103.2	-58.7	2.3	-165.5	-90.2
CCNC(=S)Nc1ccc(S(=O)(=O)Nc2cc(C)nc(C)n2)cc1	4.2	-2.0	3.5	-4.9	-2.3	4.2	.
Cc1ccc2nc(-c3ccc(SCC(=O)Nc4ccc5c(c4)OCCO5)nc3)[nH]c2c1	-8.1	4.6	-34.1	-327.5	-10.0	-152.9	-123.3
COc1cc2sc3ccc(-c4ccc(N(C)C)nc4)cc3c(=O)c2cc1OC	-161.5	.	-20.7	-141.4	.	-159.4	-78.9
CCOc1ccc(-c2ccc(SCC)nn2)cc1	-236.7	-117.7	-145.0	.	9.4	-223.7	-88.0
C[C@@]12C(=O)Nc3cc(Cl)ccc3C(=O)N1[C@H]1c3ccccc3OC[C@@H]1[C@@H]2c1ccccc1	10.7	2.8	22.1	.	-21.4	24.6	.
O=C(Cn1c2ccccc2c(=O)c2ccccc21)Nc1ccccc1F	-14.7	-0.3	19.8	9.8	-5.7	3.5	.
Cc1sc(NC(=O)c2ccco2)nc1-c1ccccc1	-221.1	-30.6	-174.7	-94.6	25.4	-162.9	-93.9
CC12CCC(=O)N1C(C(=O)Nc1cc(C(F)(F)F)ccc1N1CCCCC1)CS2 (stereo not drawn)	-1.0	7.3	-20.6	4.6	4.9	9.6	.
CCOc1ccc(-n2c(=O)c3sccc3n(Cc3cccc([N+](=O)[O-])c3)c2=O)cc1	5.5	11.7	-16.9	4.9	-13.9	6.8	.
Cc1ccc(C(=O)c2sc3nsc(C)c3c2N)cc1	-212.0	3.1	-95.9	-41.9	-5.3	-157.0	-113.9
SMILES	697 NFkB inh	Gli-Sufu block	Mdm2 MdmX PPI	aSyn UTR inh	CSC inhib	Jurkat NFkB inh	Jurkat NFkB conf
O=c1oc2ccccc2cc1-c1csc(Nc2nc3ccc(F)cc3s2)n1	-21.4	.	40.1	-114.8	23.8	20.8	.
Cc1cccc(OCC(=O)Nc2ccc3c(c2)C(=O)NC3=O)c1	-17.7	2.9	-1.4	-9.3	-9.5	6.7	.
O=C(Nc1ccc(Cl)cc1)Nc1ccc2c(c1)OCO2	-99.3	-86.6	-72.4	-133.9	9.7	-151.3	-31.5
Cc1cccc(-c2ccc3ncnc(NCc4cccnc4)c3c2)c1	-18.2	2.9	-6.7	.	3.9	36.2	.
Cc1ccc(S(=O)(=O)C(CNC(=O)C(C)C)c2cccs2)cc1 (stereo not drawn)	-6.5	-1.8	13.7	2.9	-11.2	6.3	.
COc1cccc(N2CCN(C(=O)c3cn(Cc4ccccc4)nc3-c3cccnc3)CC2)c1	-45.5	2.4	44.8	.	41.9	60.5*	40.4
CCOc1cc(S(=O)(=O)n2ccnc2)ccc1Br	4.9	3.5	4.4	-6.1	1.5	-7.9	.
Nc1c(C(=O)Nc2ccccc2)nnn1-c1ccc2c(c1)OCCO2	-233.9	-84.0	-138.4	13.2	12.1	-157.3	-99.7
COC(=O)c1sc(N)c(C(=O)OC)c1COC(=O)c1c(C)noc1C	-11.3	-12.6	44.9	40.2	66.5	67.6*	21.1
Cc1ccc2ncnc(Nc3ccccc3)c2c1	16.9	.	33.4	-18.4	33.5	-6.9	.
O=C1Nc2ccccc2C12OCCS2 (stereo not drawn)	4.3	.	4.0	4.8	-1.6	-0.5	.
COc1ccc(C2=NN(C(C#N)c3ccc(OC)c(OC)c3)C(c3ccccc3)C2)cc1 (stereo not drawn)	-223.6	-36.0	-10.9	-172.2	21.0	-155.3	-107.8
CCOC(=O)c1c(C)nn(-c2ccc(NC(=O)c3c(C)noc3C)cc2)c1C	5.5	21.7	5.3	50.6	.	-19.3	.
NC(=O)NC(=O)COC(=O)CC12CC3CC(CC(C3)C1)C2	0.1	9.7	10.8	-22.5	-7.1	-6.0	.
Cc1ccc(C(=O)Nc2ccc(Cl)cc2C)c(Cl)c1	-89.9	.	-213.8	-71.1	8.9	-153.5	-103.3
CC1CCN(c2ccc3c(c2)S(=O)(=O)c2ccccc2C3=O)CC1	-196.1	-90.1	-131.7	-139.9	33.9	-211.2	-82.8
COc1cc2c(cc1OC)CN(C(=O)c1ccc3nc[nH]c3c1)CC2	-4.2	-16.7	45.3	5.6	53.0	60.8*	22.2
Cc1nn(CC(=O)NCCCN2CCCCC2)c(=O)c2cc(-c3ccccc3)nn12	-47.5	-1.4	17.0	-2.2	3.1	-21.8	.
O=C(c1cc(S(=O)(=O)N2CCN(c3ccccc3)CC2)ccc1Cl)N1CCCC(C(F)(F)F)C1 (stereo not drawn)	-47.1	43.6	12.0	10.7	.	16.2	.
COCCn1c(-c2ccc(OC)cc2)cnc1N	6.3	2.0	5.3	-14.0	30.8	2.2	.
CCOC(=O)c1sc2nc3c(cc2c1N)COC(C)(CC)C3 (stereo not drawn)	-192.2	-151.2	-157.6	-51.9	-5.6	-212.2	-110.2
N#CCC(CNc1ncc(C(F)(F)F)cc1Cl)OC(=O)c1cccc(C(F)(F)F)c1 (stereo not drawn)	4.9	21.1	6.7	-28.4	-4.9	60.3*	8.6
COc1ccc(C(C(=O)NC2CCCC2)N(Cc2ccc(C)cc2)C(=O)c2ccn[nH]2)cc1OC (stereo not drawn)	-3.2	11.7	8.4	4.3	.	-9.3	.
CCCCNC(=O)c1cn(-c2ccc(OCC)cc2)c(=O)c2cc(OC)c(OC)cc12	30.1	3.5	-7.9	8.9	3.9	-2.0	.
CC(Oc1cccc(Cl)c1)C(=O)Nc1ccc(N2CCOCC2)cc1N1CCOCC1 (stereo not drawn)	-4.6	23.7	1.4	2.0	.	11.9	.
COc1ccc(-c2noc3c2-c2nc(-c4ccccc4C)sc2CC3)cc1	-12.3	-13.6	41.4	-7.6	75.8*	41.7	.
CC(=O)Nc1ccc(NC(=O)CCCc2ccccc2)cc1	-44.9	-13.9	-23.4	-18.3	-12.2	-48.1	.
